KB-V1 MDR tox = kills drug-selected multidrug resistant KB-V1 cells | KB-V1 MDR cells viability, CellTiter-Glo, 72 h | Potency, µM (doses to about 46.1 µM), actives largely listed as cytotoxic | hit rate 3.4% among 400,000 | AID 1347076; note: % is set by controls: 0 for no effect and ±100 for the full control effect; nearly all actives have a fitted effect of over 60% in size
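qHTS viability screen in drug-selected KB-V1 MDR cells: 72 h compound treatment at 37 degrees C, ATP luminescence end point.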
KB-3-1 tox = KB-3-1 parental cell cytotoxicity; KB-3-1 viability, CellTiter-Glo ATP luminescence, 72 h; Potency, µM (titrated, usually from 46.1 µM), hits mostly cytotoxic; hit rate 1.4% among 400,000; note: % is set by controls: 0 for no effect and ±100 for the full control effect; nearly all actives have a fitted effect of over 60% in size
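Parental KB-3-1 viability, qHTS format: 72 h compound exposure, 37 °C; CellTiter-Glo; media-only wells and DMSO plates as controls; concentration-effect fits on corrected data.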
SW480 rerep = inducers of DNA re-replication in SW480 colon cancer cells; SW480 DNA re-replication, Hoechst DNA content imaging, 48 h; Potency, µM (titrated, usually from 46.1 µM), for the others: top-dose re-replication activation, hits mostly activators; hit rate 1.8% among 340,000; AID 624297; note: % of control where 0% means no effect; nearly all actives have a fitted effect of over 55% in size
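Compounds, transferred as 23 nL by pin tool, were incubated with cells for 48 hr; DNA content per nucleus was then quantified by Hoechst staining and fluorescence plate imaging.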
MCF10A rerep = DNA re-replication induction in MCF 10a cells. MCF 10A DNA re-replication, Hoechst nuclear intensity, 48 h. hit rate 2.9% among 350,000. Potency, µM (series often up to 46.1 µM), for the others: at the highest dose activity, positive = re-replication, most hits filed as activators; note: % of control where 0% means no effect; nearly all actives have a fitted effect of over 50% in size
ELG1 DNA repair = blocks ELG1-dependent DNA repair in HEK293T cells. HEK293T ELG1-luciferase reporter, luminescence, 16 h; DNA damage induced by 5-fluorouridine. Potency, µM (titrated, usually from 46.1 µM), for the others: top-dose activity change, negative = inhibition, most hits filed as inhibitors. hit rate 2.3% among 330,000; note: % is set by controls: 0 for no effect and ±100 for the full control effect; nearly all actives have a fitted effect of over 55% in size
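DMSO vehicle served as the neutral condition. Each well held 2,000 cells given 5-fluorouridine plus compound; after 16 hr at 37 °C/5% CO2, ONE-Glo was added and luciferase measured 30 min later.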
Active calls of the source: *; [ ] = dose if it differs, or a comment. An excerpt weighted towards active compounds, which were near 8.1% of everything screened. Calls come from the whole dose curve; as a rule, active = well fitted curve in the direction sought with a large enough effect; inconclusive = small, poorly fitted or top-dose-only effect, or another doubt; inactive = no such curve, though single readings can be large; an effect the other way counts as inactive or inconclusive. Potency is the fitted concentration of half-maximal effect.

For COc1cc(NC(=O)C2CC(c3cccc(OC)c3OC)=NO2)cc(OC)c1OC (stereo unspecified) the results were KB-V1 MDR tox inactive, KB-3-1 tox inconclusive, SW480 rerep inconclusive, MCF10A rerep 15.8µM* and ELG1 DNA repair 11.6µM*.
CN(C)c1nc2c(c(=O)[nH]c(=O)n2C)n1Cc1ccccc1Br was read as KB-V1 MDR tox 20.6µM*, KB-3-1 tox inconclusive, SW480 rerep -3.8%, MCF10A rerep 3.7% and ELG1 DNA repair 25.8%.
O=S(Cc1ccc(Br)cc1)Cc1nnc(SCc2c(Cl)cccc2Cl)n1-c1ccccc1 (stereo unspecified) was read as KB-V1 MDR tox 0.82µM*, KB-3-1 tox inactive, SW480 rerep -2.6%, MCF10A rerep inconclusive and ELG1 DNA repair inconclusive.
Screening O=S(=O)(O)c1cc(O)c2c(O)c(N=Nc3cc(Cl)ccc3O)c(S(=O)(=O)O)cc2c1 returned KB-V1 MDR tox inconclusive, KB-3-1 tox 14.6µM*, SW480 rerep 21.9%, MCF10A rerep -3.0% and ELG1 DNA repair inconclusive.
For Cc1ccc(NC(=O)N2CCC(C(=O)c3ccc(F)cc3)CC2)cc1 the results were KB-V1 MDR tox 23.1µM*, KB-3-1 tox inactive, SW480 rerep -1.8%, MCF10A rerep 10.7% and ELG1 DNA repair -10.9%.
For O=C(COC(=O)c1ccc(Cl)c([N+](=O)[O-])c1)NC1CCCC1 the results were KB-V1 MDR tox inactive, KB-3-1 tox inactive, SW480 rerep -1.5%, MCF10A rerep 9.9% and ELG1 DNA repair 3.0%.
`COc1ccc(C=O)cc1COc1ccc([N+](=O)[O-])c(C)c1` gave KB-V1 MDR tox inactive, KB-3-1 tox inactive, SW480 rerep 14.6µM*, MCF10A rerep inconclusive and ELG1 DNA repair 5.7%.
Screening COc1ccc(CC(NC(C)=O)C(=O)NC2CCN(c3nc(C)cc(C)c3C#N)CC2)cc1OC (stereo unspecified) returned KB-V1 MDR tox inactive, KB-3-1 tox inactive, SW480 rerep -8.9%, MCF10A rerep 0.581µM* and ELG1 DNA repair inconclusive.
Screening COc1ccccc1NC(=O)c1cc2cc(Br)ccc2cc1O returned KB-V1 MDR tox inconclusive, KB-3-1 tox 18.4µM*, SW480 rerep -3.2%, MCF10A rerep inconclusive and ELG1 DNA repair -16.8%.
O=S(=O)(Cc1nnnn1-c1ccc(Br)cc1)c1ccccc1 was read as KB-V1 MDR tox inactive and KB-3-1 tox inactive.
Screening Cc1ccc(S(=O)(=O)N/N=C\c2ccc([N+](=O)[O-])o2)cc1C returned KB-V1 MDR tox inactive, KB-3-1 tox inactive, SW480 rerep 5.1%, MCF10A rerep 4.7% and ELG1 DNA repair -5.0%.
`COc1cccc(-c2nc(CS(=O)(=O)CC(=O)NCCC(C)C)c(C)o2)c1` gave KB-V1 MDR tox inactive, KB-3-1 tox inactive, SW480 rerep -16.7%, MCF10A rerep -6.8% and ELG1 DNA repair inconclusive.
For Cc1sc(-c2cc3c([nH]c2=O)CC(c2ccccc2)CC3=O)nc1-c1ccc(Cl)cc1 (stereo unspecified) the results were KB-V1 MDR tox 0.82µM* and KB-3-1 tox 1.03µM*.
Screening O=C(COc1ccccc1)NCC(c1ccco1)N1CCN(c2ccc(F)cc2)CC1 (stereo unspecified) returned KB-V1 MDR tox inactive, KB-3-1 tox inactive, SW480 rerep inconclusive, MCF10A rerep -0.7% and ELG1 DNA repair inconclusive.
`CC(=O)c1cccc(NC(=O)N2C3CCC2CC(NC(=O)Nc2ccccc2)C3)c1` (stereo unspecified) gave KB-V1 MDR tox inactive, KB-3-1 tox inactive, SW480 rerep -3.8%, MCF10A rerep -3.2% and ELG1 DNA repair -0.3%.
`Fc1ccccc1OCCSc1ncnc2nc[nH]c12` gave KB-V1 MDR tox inactive, KB-3-1 tox inactive, SW480 rerep -39.6%, MCF10A rerep -0.6% and ELG1 DNA repair inconclusive.
`COc1ccccc1N(CC(=O)NCCSCc1ccc(C)cc1)S(=O)(=O)c1ccccc1` gave KB-V1 MDR tox inconclusive, KB-3-1 tox inconclusive, SW480 rerep 3.1%, MCF10A rerep -0.6% and ELG1 DNA repair 16.4µM*.
For O=C(Nc1c2c(nn1-c1ccc(Cl)cc1)CS(=O)(=O)C2)c1cccc(Cl)c1 the results were KB-V1 MDR tox inconclusive and KB-3-1 tox inactive.
Screening CCN1CCN(c2cc(C)c3cc(NC(=S)N4CCN(c5ccccc5)CC4)ccc3n2)CC1 returned KB-V1 MDR tox inactive, KB-3-1 tox inactive, SW480 rerep 18.4µM*, MCF10A rerep 20.6µM* and ELG1 DNA repair inconclusive.
O=C(c1ccco1)n1c(=S)nc2ccccn21 was read as KB-V1 MDR tox inactive, KB-3-1 tox inactive, SW480 rerep 8.7%, MCF10A rerep -27.9% and ELG1 DNA repair inconclusive.
For COc1cccc(-c2cnc(C(O)c3cccc(OC)c3)[nH]2)c1 (stereo unspecified) the results were KB-V1 MDR tox inconclusive and KB-3-1 tox inactive.
Screening O=C(COC(=O)c1ccccc1C(=O)c1ccc(Cl)c([N+](=O)[O-])c1)NC1CCCCCC1 returned KB-V1 MDR tox inactive, KB-3-1 tox inconclusive, SW480 rerep 3.66µM*, MCF10A rerep 2.59µM* and ELG1 DNA repair inconclusive.
For CN(C(=O)COC(=O)/C=C/c1ccc(C(F)(F)F)cc1)C1CCS(=O)(=O)C1 (stereo unspecified) the results were KB-V1 MDR tox inactive, KB-3-1 tox inactive, SW480 rerep -19.5%, MCF10A rerep -14.0% and ELG1 DNA repair -6.6%.
For CCn1nc(C)cc1Nc1ccccc1 the results were KB-V1 MDR tox inactive, KB-3-1 tox inactive, SW480 rerep -13.1%, MCF10A rerep 1.1% and ELG1 DNA repair 13.1%.
Screening O=C(CCn1cnc2ccccc21)N/N=C/C=C/c1ccccc1 returned KB-V1 MDR tox inactive, KB-3-1 tox inactive, SW480 rerep -4.9%, MCF10A rerep -0.5% and ELG1 DNA repair -13.2%.
For Cc1cc(C)c2[nH]c(=O)c(C(c3nnnn3C(C)(C)C)N3CCN(C(=O)c4ccco4)CC3)cc2c1 (stereo unspecified) the results were KB-V1 MDR tox inactive, KB-3-1 tox inactive, SW480 rerep -0.6%, MCF10A rerep 1.1% and ELG1 DNA repair inconclusive.
For CC1CCCN(CCOCCOc2ccc(Br)cc2Cl)C1 (stereo unspecified) the results were KB-V1 MDR tox inactive, KB-3-1 tox inconclusive, SW480 rerep inconclusive, MCF10A rerep inconclusive and ELG1 DNA repair -2.8%.
CCC(=O)Nc1ccc(S(=O)(=O)NCCc2ccccc2)cc1 was read as KB-V1 MDR tox inconclusive, KB-3-1 tox inactive, SW480 rerep -0.4%, MCF10A rerep 3.7% and ELG1 DNA repair -29.6%.
Screening CCC(C)(C)n1nnnc1C(c1cc2cc(C)cc(C)c2[nH]c1=O)N1CCCC1 (stereo unspecified) returned KB-V1 MDR tox inactive, KB-3-1 tox inactive, SW480 rerep 22.3%, MCF10A rerep inconclusive and ELG1 DNA repair 14.6µM*.
`Cc1cc(N(CN2CCCC2=O)C(=O)c2ccc(OC(C)C)cc2)no1` gave KB-V1 MDR tox inconclusive, KB-3-1 tox inactive, SW480 rerep 3.4%, MCF10A rerep -1.7% and ELG1 DNA repair inconclusive.

Bioassay records as filed in PubChem.
